The source of these data is ChEMBL document CHEMBL3988442, “University of Dundee, Small-Polar-MMV Screening Library” (2021).

Structures are written as SMILES. In all, about 48,000 compounds went through this assay and about 13,000 (27%) showed an effect of 50% or more. The list shows a part of the results.

This experiment concerns Wolbachia pipientis. Briefly: Anti-Wolbachia Cell-Based Screen. The format is functional. The note with it: 5 µM. On the set-up: scale not given: in the data most compounds retested in dose-response had high values.
Consider `Cc1cccc2nc(CSCc3nnnn3C(C)C)cn12`, for which the “Percent Effect” value is given as -17.34%.
As for `O=C(c1cncs1)N1CCC(Cc2cnc3[nH]ccc3c2)CC1`, the figure is 101.1%; as for `CC(C)COCC1CN(Cc2ccoc2)Cc2ncn(C)c21` (centres undefined), 128.9%.
As for `CCC(C)NC(=O)c1ccc(NC(=O)CCc2ccncc2)c(C)c1` (centres undefined), the figure is -8.958%; as for `CC(NC(=O)NCCCN1CCCC1=O)c1ccc(Cl)s1` (centres undefined), 5.893%; as for `COCc1noc(-c2ccc(N(C)Cc3ccc(C)o3)nc2)n1`, -8.335%.
As for `COc1ccc(CN(C)c2ccc(-c3nccn3C)nn2)cc1OC`, the figure is -9.583%; as for `CCN(Cc1cccc(C)c1)Cc1nc2c(cnn2C)c(=O)[nH]1`, 145.1%.
Turning to `Cc1cccc(C(=O)NCc2ccc(N3CCCCC3)nc2)n1`, the “Percent Effect” value is given as -4.595%.
Under `CCN(CC)C(=O)Cn1ccc2cc(NC(=O)C3CC3)ccc21` stands -9.83%.
As for `CCS(=O)(=O)N1CC(c2nc(-c3cccs3)no2)C1`, the figure is 0.556%; as for `Cc1c[nH]nc1C1CCN(C(=O)C2CCC2)CC1`, 187.6%.
Under `COc1cc(C)ccc1OCc1nc(C(=O)N2CCC(C)CC2)co1` stands -9.42%; under `CCN1CC[C@]2(CN(Cc3nccs3)C[C@H]2c2ccccc2)C1=O.O=C(O)C(F)(F)F`, -7.222%.
Turning to `COc1ccc(-c2nccn2CC(O)CN2CCCC2)c(F)c1` (centres undefined), the “Percent Effect” value is on record as 5.429%.
In the case of `Cc1ncsc1CN1CCN(C)C2(CCC(=O)N(CCO)CC2)C1` (centres undefined), the “Percent Effect” value turned out to be -3.684%.
As for `Cc1nn(C)c(N2CCOCC2)c1CNC1CCS(=O)(=O)C1` (centres undefined), the figure is -13.17%; as for `Cc1noc(C)c1C(=O)N1CCCC(c2c(C)c(=O)nc3n2CCC3)C1` (centres undefined), 87.08%; as for `COCCN(C)C[C@@H]1CCC[C@@H]2CN(c3ncccn3)C[C@@H]21.O=C(O)C(F)(F)F`, -1.943%.
As for `Cc1cnn(CC2CN(CC(=O)Nc3sccc3C#N)CCO2)c1` (centres undefined), the figure is -6.28%.
Under `CN(CCCc1cc(-c2cccc(F)c2)n[nH]1)C(=O)CCn1cncn1` stands 11.69%; under `CN(C)C(=O)N1Cc2nnn(C)c2C(COCc2cccnc2)C1.O=C(O)C(F)(F)F` (centres undefined), -1.037%.
Take `CN(C)CCCN(Cc1cnn(C)c1)Cc1ccco1.O=C(O)CC(O)(CC(=O)O)C(=O)O`: the “Percent Effect” value was 115.2%.
For the compound `CNC(=O)[C@@]12CCC3(CCNCC3)[C@@H]1CN(S(C)(=O)=O)C2`, the “Percent Effect” value is 151.6%.
Under `CC(C)N1CC[C@@H]2[C@H](COCC3CC3)CN(C)C(=O)[C@@H]2CC1.O=C(O)C(F)(F)F` stands -0.4638%; under `O=C1[C@H]2CN(S(=O)(=O)C3CC3)C[C@H]2CN1CC1CC1`, 100.8%; under `CNC(=O)[C@@H]1CC[C@@H]2[C@@H](CCN2C(=O)N(C)C)O1`, -10.15%.
As for `CC(=O)N1CCS(=O)(=O)[C@@H]2CCN(S(=O)(=O)CC(C)C)CC[C@@H]21`, the figure is 8.105%.
Under `COc1ccc(CC(=O)N2CCCCC2Cn2cc(C)cn2)cc1F` (centres undefined) stands 102.6%.
On to `O=C(C1CC2(CCNCC2)CN1)N1CCN(c2ccccc2)CC1` (centres undefined), for which the “Percent Effect” value is recorded as -0.8952%.
`Cc1ccc(F)c(NS(=O)(=O)c2cc3c(c(C(=O)O)c2)OCCO3)c1`: the “Percent Effect” value is on record as 118.3%.
Under `COc1ccc(NC(=O)C2CCOC2)c(N2CCN(C(C)=O)CC2)n1` (centres undefined) stands 4.465%.
As for `O=C(CN1CC(n2cccn2)C1)NCCCc1ccccc1`, the “Percent Effect” value was -6.652%.
Under `Cc1nc([C@@H]2C[C@@H]3CCN(C(=O)c4ccnnc4)C[C@H]3O2)sc1C` stands 3.729%; under `CCN(C(=O)c1nc2c(s1)CCCN2C(C)=O)C(C)C`, 127.1%.
Under `COCC1CCN(CCOc2ccc(C#N)cc2OC)CC1` stands -11.6%; under `COCCCN1C(=O)CC[C@H]2CN(Cc3cc4ccccc4o3)CC[C@H]21`, -11.4%.
As for `Cn1cc(N2CCC(NC(=O)c3c(F)cccc3Cl)C2=O)cn1` (centres undefined), the figure is -23.29%.
For `CCN(C(=O)c1c(Cl)cnn1CC)C(C)C(N)=O` (centres undefined), the “Percent Effect” value is reported as -13.9%.
As to `Cc1nn(C)c(C)c1C1CCCN1c1ncnc2c1CCC2` (centres undefined), the “Percent Effect” value is recorded as 10.31%.
Under `O=C(CCCn1cncn1)NC1CCc2nccn2C1` (centres undefined) stands 92.38%; under `Cc1ccsc1CN(C)c1cc(N2CCOCC2)ncn1`, -30.66%; under `Cn1ccnc1SCCNC(=O)c1c[nH]nc1C1CCCCC1`, -10.23%.
As for `Cc1cc(NC(=O)CN2CCCC2c2noc(C3CC3)n2)on1` (centres undefined), the figure is 2.122%; as for `CCCN1CCCN(c2ccc(-n3ccc(C)n3)nn2)CC1`, -2.54%.
Under `Cc1ncc(CN2CCN(C(=O)C3CCC3)[C@@H]3CS(=O)(=O)C[C@@H]32)cn1` stands 112.3%; under `Cn1c(=O)ccn(CC(=O)N2CCCC(n3cccn3)C2)c1=O` (centres undefined), -17.99%; under `CN(C)CC1CSCCCN1C(=O)c1ccc(-c2ccccc2)cc1` (centres undefined), 105.9%.
As to `NC(=O)N1CC[C@H]2CO[C@H](CNC(=O)c3ccnnc3)[C@H]2C1`, the “Percent Effect” value was determined as -2.645%.
Under `O=C1OCCN1CCCN1CCCC1c1ccc(O)cc1` (centres undefined) stands -23.79%; under `Cn1cc(-c2cnc3n2CCC32CCN(S(C)(=O)=O)CC2)cn1`, 7.243%.
Under `CN1CCOC(CN(C(=O)CCc2ccco2)c2nccs2)C1` (centres undefined) stands 89.12%; under `CS(=O)(=O)N[C@@H]1CN(Cc2ccc3ccccc3c2)C[C@H]1O`, 117%; under `O=C(Nc1cccs1)N(CCO)CCOCC(F)(F)F`, 5.099%.
Under `Cc1cnn(CC2CN(Cc3nc4ccccc4nc3C)CCO2)c1` (centres undefined) stands -8.261%; under `CC(C)CN(Cc1ccc(O)c(C(=O)O)c1)Cc1cnn(C)c1`, -4.31%; under `Cn1nc2c(cc1=O)CN(CC(=O)Nc1ccc(Cl)cn1)CC2`, -5.01%.
As for `N#CCCn1cnc2c(Br)cc(Br)cc2c1=O`, the “Percent Effect” value is given as 26.83%.
As for `COCC1CN(S(=O)(=O)N(C)C)Cc2cnn(CC3CCCC3)c21.O=C(O)C(F)(F)F` (centres undefined), the figure is -5.811%.
Under `Cc1noc([C@H]2C[C@H]3OCC[C@H]3N(Cc3ccc(F)cc3)C2)n1.O=C(O)C(F)(F)F` stands 9.305%; under `CCC(C)Sc1ncc(-c2c(C#N)c(N)nc3c2COCC3)cn1` (centres undefined), 95.02%.
Under `N#CCCN(CCC#N)C(=O)COC1CCCCC1` stands -15.39%.
As for `Cc1ccc(C(=O)NCCN2CCOCC2)cc1N(C)S(C)(=O)=O`, the “Percent Effect” value was determined as -26.4%.
Turning to `CCCn1nccc1S(=O)(=O)N1CCC2(CCCN(C(C)C)C2=O)C1` (centres undefined), the “Percent Effect” value was 7.399%.
For the compound `CC1(C)CC(N(Cc2ccccc2)Cc2ncc[nH]2)CC(C)(C)N1.O=C(O)CC(O)(CC(=O)O)C(=O)O`, the “Percent Effect” value is given as 109.1%.
Consider `COc1ccc2c(c1)CN(Cc1nc3c(cnn3C)c(=O)[nH]1)CC2`, for which the “Percent Effect” value is recorded as -2.019%.
In the case of `OC(CN1CCCCc2ccccc21)Cn1cccn1` (centres undefined), the “Percent Effect” value is given as -5.145%.
Under `CCCn1cc(C(=O)NCCC(=O)NC2CCCCC2)c(C)n1` stands -18.08%.
As for `CCOc1ccc(CN2C(=O)CC(CC)(CC)C2=O)nc1`, the figure is 8.891%; as for `O=C(c1ccc(NC2CC2)nc1)N1CCC(Nc2cccnn2)CC1`, 118.5%; as for `CC(C)NC(=O)NCc1cc(-c2ccco2)n(CC(F)(F)F)n1`, 112.4%.
As for `CC(C)(C)C(=O)NCc1cnn2ccccc12`, the figure is -7.626%.
For the compound `Cc1cc(NC(=O)Cn2nc(C)c(C#N)c2N)ccc1Br`, the “Percent Effect” value is given as -7.247%.
Under `Cn1ccnc1C(O)(CCNCc1ccc(Cl)o1)C(F)(F)F` (centres undefined) stands -7.652%; under `Cl.O=C(Nc1cccc(F)c1)C1=NOC2(CCNCC2)C1`, 1.069%; under `CN(C)C[C@H]1CC[C@@H](Cc2ccc3c(cnn3C)c2)O1`, 15.72%.
Under `c1nc(CCNc2nc(C3CC3)nc3c2CCNCC3)c[nH]1` stands 9.275%; under `CCOC(=O)[C@H]1[C@@H](O)C(=O)N(C)C12CCN(C(=O)CC(C)C)CC2`, 122.2%.
Under `CCN1CC2(CC1=O)CN(C(C)=O)CCN(S(=O)(=O)CC)C2` (centres undefined) stands -5.362%.
For `COc1cc(N2CCc3ncnc(-c4cnn(C)c4)c3CC2)ncn1`, the “Percent Effect” value was -4.032%.
Under `Cn1ccnc1CN1CCC2(CC(=O)N(c3cccc(F)c3)C2)C1.O=C(O)C(F)(F)F` (centres undefined) stands 10.35%.
Regarding `Cc1nc(CN2CCN(C(=O)CCc3ccco3)CC2)cs1`, the “Percent Effect” value is on record as 84.98%.
As for `CCn1cnnc1CCNC(=O)c1ccc(Br)cc1F`, the figure is -14.54%; as for `c1ccc2c(c1)COC1(CCCCC1)N2`, 87.69%; as for `Cc1cncc(C(=O)N2CCC3(CC2)NC(=O)CC3c2ccccc2)c1.O=C(O)C(F)(F)F` (centres undefined), -43.74%.
Under `Cc1ccccc1C(=O)NC1CCN(Cc2ncc(C(C)(C)C)o2)CC1` stands 19.24%.
Under `CC(C)(CO)Nc1ccc(-c2nc(-c3ccccc3F)no2)cn1` stands -13.37%.
As for `Cc1cccnc1CSCCCNS(C)(=O)=O`, the “Percent Effect” value turned out to be -17.43%.
Under `CC(COc1ccccc1)NS(C)(=O)=O` (centres undefined) stands -8.999%.
As for `COc1cccc2c1CCN(C(=O)NCc1nnc3ccccn13)C2`, the figure is -4.622%; as for `COC(=O)NCC(=O)NC1CC(C)(C)Cc2oc(C)cc21` (centres undefined), -2.578%; as for `COc1ccc(CN(C)C(=O)CSc2nnc(N)s2)c(OC)c1OC`, 2.435%.
As for `CCc1n[nH]c(C2CN(C(=O)c3ccnc(N(C)C)c3)CCO2)n1` (centres undefined), the figure is 149.1%.
Take `O=C(O)C(F)(F)F.O=C([C@H]1COC[C@H]2CN(C3CCCC3)C[C@H]21)N1CCCCO1`: the “Percent Effect” value is given as -5.445%.
As for `CC(C)CCN1CC2(CCN(C(=O)C3(C)CC3)CC2)OC1=O`, the “Percent Effect” value turned out to be 1.386%.
On to `CC1=N[C@@]2(CC[C@@H]3CN(C(=O)NC(C)C)C[C@@H]32)C(=O)N1CC1CC1`, for which the “Percent Effect” value is recorded as 1.3%.
With `CN1C(=O)COc2ccc(C(=O)Cn3cnc4ccsc4c3=O)cc21`, the “Percent Effect” value is 115.3%.
For `CC1=N[C@@]2(CC[C@@H]3CN(CC(=O)N(C)C)C[C@@H]32)C(=O)N1CC(C)C.O=C(O)C(F)(F)F`, the “Percent Effect” value is 6.41%.
Under `CC(C)CCN1CC2(CCN(C(=O)C3(C)CCCCO3)CC2)OC1=O` (centres undefined) stands -6.368%.
